KCNH2 WT inh = blocks the wildtype human KCNH2 potassium channel | U2OS, BacMam KCNH2, thallium flux FluxOr; hits give low values | activity change, % at 1.84 µM | hit rate 0.37% among 340,000 | AID 720551;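 active = maximum activity change below -70%; inconclusive = maximum activity change between -70% and -50%; inactive = maximum activity change above -50%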
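U2OS cells were transduced with wild-type KCNH2 virus (2.03 x 10^8 / mL) for 4 h at room temperature, then cultured overnight at 37 C. Thallium flux was read with FluxOr dye. Rate constants were normalized to DMSO controls.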
Chronic BCR inh = blocks chronic active B-cell receptor signaling; ABC-DLBCL IkBa-CBG/CBR reporter, luminescence ratio, 4 h; hit rate 0.05% among 340,000; Potency, µM (highest dose often 46.1 µM), usual class: inhibitors; active = well fitted inhibition curve with a large enough effect in the signal ratio, with a control signal flat, not every such curve was filed as active; inconclusive = small, poorly fitted or top-dose-only effect, or effect the other way, or a change in a side signal; the % refers to the signal ratio
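Cell line TMD8 (human ABC DLBCL), stably expressing tet-inducible CBG68-IkBa fusion and CBR; IMDM/0.5% FBS; cpd up to 46 uM; dox induction, 4 h, 37C/5% CO2; dual luminescence; green/red ratio; MG132 control.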
KCNH2 3.1 block = blocks the human KCNH2 3.1 channel isoform | U2OS KCNH2 3.1, thallium flux FluxOr; hits give low values | activity change, % (tested at about 1.8 µM) | hit rate 0.95% among 340,000 | AID 720553;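 active = maximum activity change below -70%; inconclusive = maximum activity change from -70% to -50%; inactive = maximum activity change above -50%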;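 also: thallium influx rate constant from kinetic fluorescence after stimulation buffer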
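We transduce U2OS cells with the mutant 3.1 virus, culture them overnight, load FluxOr with Red40 quencher for 45 min, then add stimulation buffer and read kinetically for 2 min to derive a normalized rate constant.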
LDHA inh = LDHA (human) enzyme inhibition; purified LDHA, NADH/diaphorase-resazurin fluorescence; hits give low values; hit rate 0.15% among 480,000; activity change, % (values are at about 110 or 230 µM); P00338; in the data active = activity change below about -30%; inconclusive = mostly about -25% to -30%
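Resorufin fluorescence (ex540/em590), read at 0 and 20 min after diaphorase/resazurin addition, reports the NADH left after a 5 min room-temperature reaction of 2 nM human LDH5 with 0.06 mM NADH and 0.2 mM pyruvate.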
12-LOX inh = ALOX12 (human) lipoxygenase inhibition | purified 12hLO, xylenol orange hydroperoxide absorbance | AID 1671190 | hit rate 1.1% among 580,000 | Potency, µM (top dose mostly 108 µM), actives largely listed as inhibitors | P18054; active = well fitted inhibition curve with a large enough effect; inconclusive = small, poorly fitted or top-dose-only effect, or another doubt; inactive = no such curve, though single readings can be large or run the other way
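Purified human 12hLO at 150 nM in 25 mM Hepes, 0.01% Triton X-100, pH 7.0, preincubated 15 min at room temperature with compound. Reaction started with 40 uM arachidonic acid, 30 min at room temperature. Hydroperoxide measured by Fe-xylenol orange, 573/405 nm absorbance ratio.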
ClpP mod = qHTS Assay for Activators of ClpP; purified B. subtilis ClpP, FRET peptide cleavage, 20 min; ATP-dependent Clp protease proteolytic subunit (Bacillus subtilis (strain 168)), P80244; hit rate 1.9% among 340,000; AID 651965, 2013; Potency, µM (series often up to 57.5 µM); active = well fitted falling curve with a large enough effect; inconclusive = small, poorly fitted or top-dose-only effect; inactive = no such curve, though single readings can be large or run the other way; also: the source files actives as falling curves though it sought activators and does not explain the sign; nearly all actives have a fitted effect of over 65% in size
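ClpP 10 microg/mL final, pH 8 Tris/KCl buffer with BSA, glycerol, Tween-20; compound pinned in; FRET-FV substrate; RT 20 min; Ex320/Em430; ΔFRET vs ADEP 5.8 microM, DMSO, no enzyme.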
Numbers stand for hits; 0 = inactive; ? = inconclusive; - = no result shown; [ ] = another dose, or the depositor's remark. Hits are enriched below; roughly 3% of the tested compounds scored in any of these assays.

SMILES | KCNH2 WT inh | Chronic BCR inh | KCNH2 3.1 block | LDHA inh | 12-LOX inh | ClpP mod
Cc1ccc(NC(=S)NC(=O)c2ccccc2)cc1NC(=S)NC(=O)c1ccccc1 | 0 | ? | 0 | 0 | 4µM | 0
O=C(Cc1cccc2ccccc12)N/N=C/c1ccsc1 | - | - | - | 0 | 0 | -
CCC(=O)Oc1c(Sc2ccc(Cl)cc2)c(C)nn1-c1ccccc1 | - | - | - | 0 | 16µM | 0
COc1ccc(NC(=O)c2ccc(CN3CCN(c4ccccc4)CC3)cc2)cc1 | 0 | 0 | ? | 0 | 0 | 0
Cc1cc(C)c(NC(=O)c2ccc3c(c2)CCC3)c(C)c1 | - | - | - | 0 | 0 | -
O=C(CCCOC(=O)c1cc2ccccc2[nH]1)c1ccccc1 | - | - | - | 0 | ? | -
CC1(C)CS(=O)(=O)N(c2ccc(Cl)c(C(=O)Nc3cccc(C(F)(F)F)c3)c2)C1=O | - | - | - | 0 | 0 | -
COC(=O)COc1ccc2c(C)c(CC(=O)OC)c(=O)oc2c1 | - | - | - | 0 | 0 | -
CCOc1ccc(-n2cc(-c3ccccc3)c3c(NC4CCCCC4)ncnc32)cc1 | - | ? | - | 0 | 0 | ?
COC(=O)C1=CNC=C(C(=O)OC)C1c1ccc(Cl)c(Cl)c1 | - | - | - | 0 | ? | -
N#CC1(C(N)=O)C(c2cccs2)CC(=O)CC1c1cccs1 (stereo not given) | - | - | - | 0 | ? | -
Cc1cccc(CSc2ncccc2C(=O)O)c1 | -87 | ? | 0 | 0 | ? | 0
CCOc1ccc(NC(=O)N2CCC(N(C)C(C)C)CC2)cc1 | - | - | - | 0 | 0 | -
Nc1c(C(=O)NCc2ccco2)c2nc3ccccc3nc2n1CCc1ccccc1F | 0 | ? | 0 | 0 | ? | 28µM
Cc1ccoc1C(=O)NCc1cccc(C(F)(F)F)c1 | - | - | - | 0 | 0 | -
CC(Sc1nc(Cl)nc2nc[nH]c12)C(=O)N1CCN(c2ccccc2F)CC1 (stereo not given) | - | - | - | 0 | 0 | -
CC(=O)c1cccc(OCC(O)COc2cc3sc(C)nc3c3sccc23)c1 (stereo not given) | - | - | - | 0 | ? | -
CCN(CC)c1ccc(/C=C2/SC(=O)N(C(C)C)C2=O)o1 | 0 | ? | 0 | 0 | 45µM | -
CC1=CCC2C(C)(C)CCCC2(C)C1CC/C(C)=C\CC/C(C)=N/NC(N)=O (stereo not given) | - | - | - | 0 | ? | -
O=C1/C(=C/c2ccc3ccccc3c2)CCC1C1CCCC1 (stereo not given) | - | - | - | 0 | ? | -
Cc1nnc(Cl)c2nn(-c3ccccc3F)c(C)c12 | 0 | 0 | 0 | 0 | 0 | 28.2µM
S=C1NC2=C(CCc3ccccc32)C(c2ccccc2Cl)N1 (stereo not given) | - | - | - | 0 | 8.91µM | -
N#CC1=C(N)Oc2n[nH]c(-c3ccccc3)c2C12C(=O)N(Cc1ccc(F)cc1)c1ccccc12 (stereo not given) | - | - | - | 0 | ? | -
N#Cc1nc(-c2ccco2)oc1NCc1ccco1 | 0 | 0 | 0 | 0 | 0 | 3.2µM
Cc1nnc2sc(-c3cccc4ccccc34)nn12 | 0 | ? | 0 | 0 | 0 | 22µM
SMILES | KCNH2 WT inh | Chronic BCR inh | KCNH2 3.1 block | LDHA inh | 12-LOX inh | ClpP mod
CCc1nc2c(OCC(=O)c3ccc(Cl)cc3Cl)cccn2c1N(C=O)Cc1ccccc1 | - | - | - | 0 | 14µM | 0
O=C(Nc1ccc2ncccc2c1)c1ccccc1Cl | - | 0 | 0 | -42 | 45µM | 0
NC(=O)Cn1cc(C(=O)c2cccs2)c2ccccc21 | 0 | 0 | 0 | 0 | 0 | 20µM
O=C(Cn1cc(SCc2ccc(F)cc2)c2ccccc21)N1CCOCC1 | 0 | ? | 0 | 0 | 0 | 2.8µM
CCCC(=O)Nc1ccc(Nc2ccccc2)cc1 | -71 | 0 | 0 | 0 | 0 | 0
COc1ccc(OC)c(CN2CCC(C(O)(c3ccccc3)c3ccccc3)CC2)c1 | - | - | - | 0 | ? | -
CNS(=O)(=O)c1cccc(C(=O)OCc2cc(=O)oc3cc(C)ccc23)c1 | - | - | - | 0 | ? | -
O=C(NC(=S)Nc1c(Cl)cc(Cl)cc1Cl)c1ccccc1 | 0 | - | 0 | 0 | 35µM | 0
COc1ccc(CC2(CO)CCN(CC3=Cc4cc(Cl)ccc4OC3)CC2)cc1 | 0 | 0 | -74.3 | 0 | ? | -
Cc1ccc2nc(C(C)(C)C)c(Cc3ccsc3)n2c1 | - | - | - | 0 | 6.3µM | 0
